Results from the supplement of paper PMC10849652.
About 8,800 targets were measured; listed, in parts, are those with a hit and a random draw of the rest. About 0.5% of all pairs of compound and target were hits. A number with no mark means an inactive call.

Compound: CC(=O)c1cnc2ccc(-c3cc(Cl)c(O)c(Cl)c3)nc2c1N[C@H]1CC[C@H](CN(C)C)CC1
Test: log2 fold change, soluble protein after heating vs DMSO (PISA); higher = thermal stabilisation; K562 lysate, 10 uM; active = over 0.2 and 3.5 SD of the protein, either way, in both replicates (recomputed)
Method in brief: (§1)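 Thermal stability, expressed as log-two fold change relative to solvent controls, is given from duplicates. Crude K562 extract in PBS pH 7.4 with 1 mM MgCl2, at 1 mg/mL protein, was treated with 10 μM compound for 30 min and heated in aliquots for 3 min across 48°C-58°C. After pooling, adjustment to 0.5% NP-40 at 4°C and centrifugation at 21,000xg for 90 min, supernatant protein was measured by TMTpro 16plex LC-MS/MS with channel sums equalised.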

Sequence of UniProt Q8NBX0 (Q8NBX0 whole entry, looked up): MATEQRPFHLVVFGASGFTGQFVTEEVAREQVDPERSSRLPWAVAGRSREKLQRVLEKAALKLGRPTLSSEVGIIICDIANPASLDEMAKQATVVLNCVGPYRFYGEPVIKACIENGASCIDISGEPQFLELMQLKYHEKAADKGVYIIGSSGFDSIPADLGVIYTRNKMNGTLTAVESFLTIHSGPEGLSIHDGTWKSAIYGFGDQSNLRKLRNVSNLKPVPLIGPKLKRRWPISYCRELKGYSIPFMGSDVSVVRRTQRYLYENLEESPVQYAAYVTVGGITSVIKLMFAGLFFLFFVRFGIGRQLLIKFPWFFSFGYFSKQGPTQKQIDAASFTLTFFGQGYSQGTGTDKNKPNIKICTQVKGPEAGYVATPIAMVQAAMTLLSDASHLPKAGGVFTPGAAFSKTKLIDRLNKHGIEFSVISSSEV
Sequence of UniProt Q15418 (Q15418 whole entry, looked up): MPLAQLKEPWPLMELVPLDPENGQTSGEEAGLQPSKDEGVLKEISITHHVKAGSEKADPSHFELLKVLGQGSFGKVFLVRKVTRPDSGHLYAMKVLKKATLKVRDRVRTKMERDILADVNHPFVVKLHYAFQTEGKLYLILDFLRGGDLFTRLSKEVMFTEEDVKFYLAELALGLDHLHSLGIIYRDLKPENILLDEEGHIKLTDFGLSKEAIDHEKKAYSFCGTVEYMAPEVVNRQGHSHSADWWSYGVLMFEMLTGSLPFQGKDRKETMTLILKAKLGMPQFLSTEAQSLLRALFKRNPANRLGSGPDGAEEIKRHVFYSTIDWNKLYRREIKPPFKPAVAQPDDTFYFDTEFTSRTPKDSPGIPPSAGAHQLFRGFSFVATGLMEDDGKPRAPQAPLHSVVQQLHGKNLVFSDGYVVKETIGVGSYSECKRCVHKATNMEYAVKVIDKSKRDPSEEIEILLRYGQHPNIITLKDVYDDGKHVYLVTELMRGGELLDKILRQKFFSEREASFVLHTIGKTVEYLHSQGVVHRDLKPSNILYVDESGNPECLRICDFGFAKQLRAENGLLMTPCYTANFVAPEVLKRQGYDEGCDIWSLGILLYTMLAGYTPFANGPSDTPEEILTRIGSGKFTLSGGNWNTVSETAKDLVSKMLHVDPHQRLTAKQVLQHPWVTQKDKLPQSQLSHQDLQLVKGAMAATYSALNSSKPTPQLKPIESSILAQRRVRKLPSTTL
Sequence of UniProt Q15287 (Q15287 whole entry, looked up): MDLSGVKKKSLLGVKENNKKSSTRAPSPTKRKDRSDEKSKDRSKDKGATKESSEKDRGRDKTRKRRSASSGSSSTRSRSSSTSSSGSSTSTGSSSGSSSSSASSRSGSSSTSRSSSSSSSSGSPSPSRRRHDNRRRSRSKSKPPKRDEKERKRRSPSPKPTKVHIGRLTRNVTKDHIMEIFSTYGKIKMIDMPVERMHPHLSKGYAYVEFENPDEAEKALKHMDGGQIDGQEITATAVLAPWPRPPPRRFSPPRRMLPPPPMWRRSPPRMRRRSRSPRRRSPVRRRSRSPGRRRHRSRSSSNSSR
Sequence of UniProt Q8WWV3 (Q8WWV3 whole entry, looked up): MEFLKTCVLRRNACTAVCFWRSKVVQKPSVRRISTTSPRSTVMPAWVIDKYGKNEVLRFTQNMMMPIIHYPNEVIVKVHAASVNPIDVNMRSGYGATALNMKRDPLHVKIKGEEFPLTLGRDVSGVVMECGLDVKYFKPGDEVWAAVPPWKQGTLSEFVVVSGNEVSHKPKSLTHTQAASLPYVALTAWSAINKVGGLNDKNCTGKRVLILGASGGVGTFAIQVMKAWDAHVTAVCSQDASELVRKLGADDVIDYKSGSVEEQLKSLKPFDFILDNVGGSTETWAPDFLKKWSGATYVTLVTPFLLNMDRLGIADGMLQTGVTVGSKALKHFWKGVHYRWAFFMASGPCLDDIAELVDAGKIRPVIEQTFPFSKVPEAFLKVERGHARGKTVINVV
Sequence of UniProt Q9P0K7 (Q9P0K7 whole entry, looked up): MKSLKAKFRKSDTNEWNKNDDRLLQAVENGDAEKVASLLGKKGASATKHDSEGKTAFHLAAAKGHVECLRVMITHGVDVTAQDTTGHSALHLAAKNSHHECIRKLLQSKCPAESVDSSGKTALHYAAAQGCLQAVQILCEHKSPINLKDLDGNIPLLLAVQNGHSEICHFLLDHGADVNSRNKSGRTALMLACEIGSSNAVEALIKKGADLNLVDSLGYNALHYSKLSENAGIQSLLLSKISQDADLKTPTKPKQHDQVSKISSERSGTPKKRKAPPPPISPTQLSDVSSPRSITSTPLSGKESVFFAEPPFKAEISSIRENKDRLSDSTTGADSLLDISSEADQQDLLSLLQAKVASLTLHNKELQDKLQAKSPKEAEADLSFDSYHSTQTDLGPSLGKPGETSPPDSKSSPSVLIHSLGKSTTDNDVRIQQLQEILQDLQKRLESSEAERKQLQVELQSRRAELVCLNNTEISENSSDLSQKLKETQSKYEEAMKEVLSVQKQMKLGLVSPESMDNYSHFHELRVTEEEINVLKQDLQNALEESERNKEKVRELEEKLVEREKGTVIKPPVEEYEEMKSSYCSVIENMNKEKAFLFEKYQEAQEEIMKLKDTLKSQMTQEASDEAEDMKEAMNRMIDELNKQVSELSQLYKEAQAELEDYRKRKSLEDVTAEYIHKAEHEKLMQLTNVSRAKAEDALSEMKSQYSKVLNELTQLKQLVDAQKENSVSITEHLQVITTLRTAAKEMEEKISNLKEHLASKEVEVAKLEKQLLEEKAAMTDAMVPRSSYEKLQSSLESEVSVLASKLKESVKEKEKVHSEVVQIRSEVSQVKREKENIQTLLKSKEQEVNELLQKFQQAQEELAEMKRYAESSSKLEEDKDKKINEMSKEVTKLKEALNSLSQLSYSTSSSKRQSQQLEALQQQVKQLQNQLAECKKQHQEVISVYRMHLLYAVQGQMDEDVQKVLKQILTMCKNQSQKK
Sequence of UniProt Q9NW64 (Q9NW64 whole entry, looked up): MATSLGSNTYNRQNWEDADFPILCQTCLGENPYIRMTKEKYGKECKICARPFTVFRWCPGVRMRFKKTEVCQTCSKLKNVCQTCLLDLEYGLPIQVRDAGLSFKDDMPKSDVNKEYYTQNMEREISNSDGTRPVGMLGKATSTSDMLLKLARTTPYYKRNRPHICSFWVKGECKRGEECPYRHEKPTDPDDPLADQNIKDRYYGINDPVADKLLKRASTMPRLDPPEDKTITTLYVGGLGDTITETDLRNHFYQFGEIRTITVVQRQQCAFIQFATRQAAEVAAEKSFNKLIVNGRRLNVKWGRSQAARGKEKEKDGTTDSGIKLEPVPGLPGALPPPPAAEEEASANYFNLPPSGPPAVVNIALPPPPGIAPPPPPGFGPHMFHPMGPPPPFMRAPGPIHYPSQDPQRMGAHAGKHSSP
Sequence of UniProt P31040 (P31040 whole entry, looked up): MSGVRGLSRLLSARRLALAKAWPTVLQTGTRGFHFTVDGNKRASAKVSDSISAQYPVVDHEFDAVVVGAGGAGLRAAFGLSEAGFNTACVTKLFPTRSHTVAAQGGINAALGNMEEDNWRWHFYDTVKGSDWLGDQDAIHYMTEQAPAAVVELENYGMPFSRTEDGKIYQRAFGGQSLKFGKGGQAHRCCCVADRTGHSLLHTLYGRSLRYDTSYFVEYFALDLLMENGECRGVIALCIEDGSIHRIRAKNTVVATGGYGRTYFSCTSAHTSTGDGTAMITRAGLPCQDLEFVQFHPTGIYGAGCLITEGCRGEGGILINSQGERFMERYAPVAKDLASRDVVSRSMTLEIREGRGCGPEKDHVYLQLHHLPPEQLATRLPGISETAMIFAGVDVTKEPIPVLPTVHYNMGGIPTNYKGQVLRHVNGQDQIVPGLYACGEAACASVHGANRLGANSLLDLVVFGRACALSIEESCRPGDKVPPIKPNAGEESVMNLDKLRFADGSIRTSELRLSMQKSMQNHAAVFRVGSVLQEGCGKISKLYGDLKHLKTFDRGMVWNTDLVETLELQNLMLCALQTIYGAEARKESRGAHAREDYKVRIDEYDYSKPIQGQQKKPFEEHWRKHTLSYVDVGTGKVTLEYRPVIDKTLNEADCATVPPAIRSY
Sequence of UniProt Q15283 (Q15283 whole entry, looked up): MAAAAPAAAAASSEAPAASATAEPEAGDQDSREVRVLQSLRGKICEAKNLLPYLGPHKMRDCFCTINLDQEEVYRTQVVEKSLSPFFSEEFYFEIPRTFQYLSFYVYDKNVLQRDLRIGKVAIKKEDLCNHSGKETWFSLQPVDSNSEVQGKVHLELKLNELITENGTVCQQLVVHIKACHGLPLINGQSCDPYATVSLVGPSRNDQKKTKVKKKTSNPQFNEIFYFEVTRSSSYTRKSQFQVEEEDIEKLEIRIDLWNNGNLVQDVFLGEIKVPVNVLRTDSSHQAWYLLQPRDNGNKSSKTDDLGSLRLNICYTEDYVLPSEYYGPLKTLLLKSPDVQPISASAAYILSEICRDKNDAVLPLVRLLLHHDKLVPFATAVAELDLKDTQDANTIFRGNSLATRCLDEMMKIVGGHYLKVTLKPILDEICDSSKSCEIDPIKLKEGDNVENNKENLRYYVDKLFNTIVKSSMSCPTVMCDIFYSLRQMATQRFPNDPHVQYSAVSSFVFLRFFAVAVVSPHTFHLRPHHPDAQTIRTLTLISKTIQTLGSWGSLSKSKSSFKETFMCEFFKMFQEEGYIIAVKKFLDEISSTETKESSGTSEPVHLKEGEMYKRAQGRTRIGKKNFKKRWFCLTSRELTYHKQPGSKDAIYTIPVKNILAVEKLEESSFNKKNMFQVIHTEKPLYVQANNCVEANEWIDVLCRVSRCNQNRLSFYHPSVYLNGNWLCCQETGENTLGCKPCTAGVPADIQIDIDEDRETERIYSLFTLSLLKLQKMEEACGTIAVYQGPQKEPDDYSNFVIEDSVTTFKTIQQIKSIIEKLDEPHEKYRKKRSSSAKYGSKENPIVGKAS
Sequence of UniProt Q9H0U4 (Q9H0U4 whole entry, looked up): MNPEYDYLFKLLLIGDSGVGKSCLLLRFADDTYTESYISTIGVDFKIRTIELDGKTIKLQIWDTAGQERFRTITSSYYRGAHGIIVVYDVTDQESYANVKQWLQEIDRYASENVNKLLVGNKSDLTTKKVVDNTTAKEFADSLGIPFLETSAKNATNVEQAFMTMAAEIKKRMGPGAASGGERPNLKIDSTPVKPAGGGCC

In order of rising log2 fold change:
1. SCCPDH (UniProt Q8NBX0)  -0.042
2. ROCK1 (UniProt Q13464)  -0.027
3. RAI14 isoform 2 (UniProt Q9P0K7)  -0.007
4. RBM22 (UniProt Q9NW64)  -0.007
5. SDHA (UniProt P31040)  0
6. RPS26P11 (UniProt Q5JNZ5)  0.004
7. RPL36AL (UniProt Q969Q0)  0.004
8. RPL8 (UniProt P62917)  0.007
9. RTN4IP1 (UniProt Q8WWV3)  0.02
10. RNPS1 (UniProt Q15287)  0.042

With RPS6KA1 (UniProt Q15418) the log2 fold change was 0.555 (active).

Compound: CC(C)(C)Cn1c(N)nc2ccc(-c3[nH]c(C(C)(C)C)nc3-c3ccc(F)cc3)nc21 [ralimetinib]
Test: as above
Method in brief: as §1

In order of rising log2 fold change:
1. RRAGA (UniProt Q7L523)  -0.112
2. RBBP8 isoform 2 (UniProt Q99708)  -0.086
3. RPL37A (UniProt P61513)  -0.041
4. SEC62 (UniProt Q99442)  -0.032
5. RBM22 (UniProt Q9NW64)  -0.03
6. RAB3IL1 (UniProt E9PK89)  -0.028
7. RPL36AL (UniProt Q969Q0)  -0.018
8. RAB1B (UniProt Q9H0U4)  -0.014
9. RBSN (UniProt Q9H1K0)  -0.014
10. SEC16A isoform 5 (UniProt O15027)  -0.013
11. SEH1L isoform 1 (UniProt Q96EE3)  -0.011
12. RBM42 (UniProt Q9BTD8)  -0.011
13. RAI14 isoform 2 (UniProt Q9P0K7)  -0.011
14. RSU1 (UniProt Q15404)  -0.005
15. ROCK1 (UniProt Q13464)  -0.005
16. RCAN1 (UniProt P53805)  -0.004
17. RPL28 (UniProt P46779)  -0.003
18. SBF1 isoform 4 (UniProt O95248)  0
19. RASA2 (UniProt Q15283)  0.006
20. RNPS1 (UniProt Q15287)  0.007
21. RPS26P11 (UniProt Q5JNZ5)  0.008
22. RPL8 (UniProt P62917)  0.01
23. RTN4IP1 (UniProt Q8WWV3)  0.012
24. QRSL1 (UniProt Q9H0R6)  0.018
25. RPS6KB1 (UniProt P23443)  0.026
26. RFC3 (UniProt P40938)  0.03
27. RMC1 (UniProt Q96DM3)  0.03
28. RNF40 (UniProt O75150)  0.033
29. SDHA (UniProt P31040)  0.043
30. RIOK3 (UniProt O14730)  0.055
31. RAC2 (UniProt P15153)  0.07
32. RDH14 (UniProt Q9HBH5)  0.072
33. SCCPDH (UniProt Q8NBX0)  0.083
34. RPS6KA1 (UniProt Q15418)  0.32

Compound: CC(C)(O)CC(=O)NCCn1ccc2ncnc(Nc3ccc(Oc4cccc(C(F)(F)F)c4)c(Cl)c3)c21
Test: as above
Method in brief: as §1

In order of falling log2 fold change:
1. SCCPDH (UniProt Q8NBX0)  0.112
2. RDH14 (UniProt Q9HBH5)  0.089
3. RPL36AL (UniProt Q969Q0)  0.088
4. SDHA (UniProt P31040)  0.049
5. RPL37A (UniProt P61513)  0.03
6. RTN4IP1 (UniProt Q8WWV3)  0.028
7. SEC16A isoform 5 (UniProt O15027)  0.015
8. RCAN1 (UniProt P53805)  0.012
9. RBBP8 isoform 2 (UniProt Q99708)  0.011
10. RPS6KB1 (UniProt P23443)  0.007
11. RNPS1 (UniProt Q15287)  0.006
12. RIOK3 (UniProt O14730)  0
13. RPL8 (UniProt P62917)  -0.002
14. RPL28 (UniProt P46779)  -0.005
15. RBM42 (UniProt Q9BTD8)  -0.007
16. RBSN (UniProt Q9H1K0)  -0.007
17. SEH1L isoform 1 (UniProt Q96EE3)  -0.008
18. RAI14 isoform 2 (UniProt Q9P0K7)  -0.01
19. RFC3 (UniProt P40938)  -0.012
20. RAB1B (UniProt Q9H0U4)  -0.012
21. RNF40 (UniProt O75150)  -0.015
22. RSU1 (UniProt Q15404)  -0.02
23. SBF1 isoform 4 (UniProt O95248)  -0.021
24. ROCK1 (UniProt Q13464)  -0.021
25. RMC1 (UniProt Q96DM3)  -0.024
26. RAC2 (UniProt P15153)  -0.027
27. RPS26P11 (UniProt Q5JNZ5)  -0.034
28. RASA2 (UniProt Q15283)  -0.038
29. RBM22 (UniProt Q9NW64)  -0.044
30. SEC62 (UniProt Q99442)  -0.058
31. QRSL1 (UniProt Q9H0R6)  -0.064
32. RPS6KA1 (UniProt Q15418)  -0.077
33. RAB3IL1 (UniProt E9PK89)  -0.08
34. RRAGA (UniProt Q7L523)  -0.524
